Source: PubChem
Sampled rows, rich in hits. Any-hit rate of the full collection: about 2.4%.
MITF TRPM1 HTS = increases MITF-driven TRPM1 promoter luciferase signal | SK-MEL-5 TRPM1-promoter luciferase, 24 h; % of positive control, neutral wells = 0 | activation, % at 12.5 µM | 300,000 tested, 0.75% active | AID 588334;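 active = mean activation of at least 80% with every replicate also reaching 80%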
GSIS activator = GLuc luminescence reporter in INS-1E cells, primary screen for activators of glucose-dependent secretion of insulin | 370,000 tested, 0.61% active | activation, % at 16.6 µM | INS-1E GLuc reporter insulin secretion, 2-3 h | AID 743287;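 active = lowest replicate activation of at least 40%, so every replicate reaches that level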
Wnt bcat act = Wnt/beta-catenin pathway activation. Wnt/beta-catenin reporter cell assay, activator, plate reader. activation, % at 9.35 µM. AID 743398. 300,000 tested, 1.2% active; in the data active = activation above about 30%, passing the limit was not always enough
DYRK1A inh = blocks rat Dyrk1A kinase activity. 310,000 tested, 0.43% active. ADP-Glo luminescence, NFATc1 peptide. Q63470. inhibition, % at 12.5 µM
miR-122 sensor = miR-122 inhibition in Huh7 cells. Huh7 miR-122 Renilla luciferase sensor, 48 h; neutral wells = 0, positive control = 100. activation (reporter increase), % at 12.5 µM. 340,000 tested, 0.3% active. AID 602342;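 active = mean replicate activation score at least 90 and every replicate individually at or above 90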;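 note: higher luciferase means less miR-122 activity so hits act as miR-122 inhibitors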
NSD2 inh = inhibitors of human histone methyltransferase NSD2; NSD2 peptide methylation, AlphaScreen, 120 min; O96028; inhibition, % at 12.5 µM; 310,000 tested, 0.54% active
Target sequence (O96028 whole entry, looked up): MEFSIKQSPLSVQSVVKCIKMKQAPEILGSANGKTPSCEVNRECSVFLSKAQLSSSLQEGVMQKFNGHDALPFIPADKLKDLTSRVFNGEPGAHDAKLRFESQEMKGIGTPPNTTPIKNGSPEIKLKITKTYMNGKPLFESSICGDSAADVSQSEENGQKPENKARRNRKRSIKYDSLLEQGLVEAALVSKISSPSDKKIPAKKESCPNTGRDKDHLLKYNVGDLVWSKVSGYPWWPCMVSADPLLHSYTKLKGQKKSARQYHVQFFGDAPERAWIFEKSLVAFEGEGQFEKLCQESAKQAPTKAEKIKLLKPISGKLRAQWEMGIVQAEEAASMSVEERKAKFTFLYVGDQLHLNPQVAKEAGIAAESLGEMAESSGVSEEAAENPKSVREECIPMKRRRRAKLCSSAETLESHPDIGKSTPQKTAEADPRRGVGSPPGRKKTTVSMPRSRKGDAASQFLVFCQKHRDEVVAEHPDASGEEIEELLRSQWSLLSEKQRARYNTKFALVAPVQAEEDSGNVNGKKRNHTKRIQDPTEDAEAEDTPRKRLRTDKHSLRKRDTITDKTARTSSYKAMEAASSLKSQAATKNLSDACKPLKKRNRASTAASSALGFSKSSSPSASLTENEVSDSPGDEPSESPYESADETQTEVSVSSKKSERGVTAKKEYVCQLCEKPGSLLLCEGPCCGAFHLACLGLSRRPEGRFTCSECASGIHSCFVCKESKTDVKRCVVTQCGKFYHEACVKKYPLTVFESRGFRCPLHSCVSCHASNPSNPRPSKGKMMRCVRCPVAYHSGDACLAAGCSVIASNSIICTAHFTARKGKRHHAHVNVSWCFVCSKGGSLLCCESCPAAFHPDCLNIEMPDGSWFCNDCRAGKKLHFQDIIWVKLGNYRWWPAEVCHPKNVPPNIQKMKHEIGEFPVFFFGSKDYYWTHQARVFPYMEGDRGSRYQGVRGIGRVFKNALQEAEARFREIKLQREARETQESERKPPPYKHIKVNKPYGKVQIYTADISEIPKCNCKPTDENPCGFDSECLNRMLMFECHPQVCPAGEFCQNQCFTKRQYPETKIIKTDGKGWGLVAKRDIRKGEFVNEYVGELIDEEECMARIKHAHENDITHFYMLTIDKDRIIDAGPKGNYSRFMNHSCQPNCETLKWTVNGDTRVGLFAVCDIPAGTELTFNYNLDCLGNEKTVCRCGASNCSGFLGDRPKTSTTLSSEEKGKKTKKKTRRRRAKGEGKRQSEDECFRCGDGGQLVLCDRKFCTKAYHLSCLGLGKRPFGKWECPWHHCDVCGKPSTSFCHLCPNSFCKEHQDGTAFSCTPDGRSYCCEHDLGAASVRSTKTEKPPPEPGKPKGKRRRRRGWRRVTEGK
Alpha artifact = counter-screen for NSD2 inhibitors: AlphaScreen artifacts; shares compounds with NSD2 inh; AC35, µM (doses to about 10 µM); 1,500 tested, 9.4% active; AlphaScreen artifact counterscreen, preloaded methylated H4 peptide; call rule not given here
Large screens that a line does not name were inactive (follow-up assays come after a bar, where shown). Cut-off read from the data, not from the text of the source, unless noted: active = inhibition above about 50%; inactive = the rest.

CC(=O)Nc1ccc(NC(=O)c2c(C)nn(Cc3ccccc3)c2Cl)cc1	none (no result: miR-122 sensor)
O=C(CCN1CCOCC1)NCC1COc2ccccc2O1 (centres undefined)	NSD2 inh 56 (no result: MITF TRPM1 HTS, GSIS activator) | Alpha artifact inactive
O=C(NCCN1CCOCC1)NC1(C(F)(F)F)Oc2ccccc2O1	NSD2 inh 55.4 | Alpha artifact inactive
CCOC(=O)C1=C(C)N=c2s/c(=C\c3ccc(O)c([N+](=O)[O-])c3)c(=O)n2C1c1ccccc1OC (centres undefined)	NSD2 inh 71.9 (no result: MITF TRPM1 HTS) | Alpha artifact inactive
C[C@H](CO)N1C[C@H](C)[C@@H](CN(C)S(=O)(=O)c2cn(C)cn2)OCCCC[C@H](C)Oc2ccc(NC(=O)CCC(F)(F)F)cc2C1=O	none (no result: MITF TRPM1 HTS, Wnt bcat act, DYRK1A inh, NSD2 inh)
C/C=C/c1ccc([C@H]2[C@@H](CO)N(C(=O)CC)[C@@H]2CN(C)C(=O)NC(C)C)cc1	none (no result: MITF TRPM1 HTS, Wnt bcat act, DYRK1A inh, miR-122 sensor, NSD2 inh)
CC(C)N(Cc1ccccc1)C(=O)C1CCCN(c2ncnc3c2nc2n3CCCCC2)C1 (centres undefined)	NSD2 inh 53.9 (no result: GSIS activator) | Alpha artifact inactive
COc1ccc(-n2ncc3c(NCCCn4ccnc4)ncnc32)cc1	NSD2 inh 121 (no result: MITF TRPM1 HTS, GSIS activator) | Alpha artifact inactive
CCOc1cc2c(C#N)c(N3CCOCC3)nc(N)c2c(N)n1	NSD2 inh 70 (no result: GSIS activator, Wnt bcat act) | Alpha artifact inactive
Cc1ccc(S(=O)(=O)Nc2ccc3c(c2)C(=O)N([C@H](C)CO)C[C@H](C)[C@H](CN(C)S(=O)(=O)c2cn(C)cn2)O3)cc1	none (no result: MITF TRPM1 HTS, Wnt bcat act, DYRK1A inh, NSD2 inh)
CCSc1nnc(NC(=O)c2cccnc2)s1	none (no result: Wnt bcat act, miR-122 sensor)
CNC[C@@H]1Oc2ccc(NS(=O)(=O)c3ccc(F)cc3)cc2CC(=O)N([C@H](C)CO)C[C@H]1C	none (no result: MITF TRPM1 HTS, Wnt bcat act, DYRK1A inh, NSD2 inh)
CCCNC(=O)N(C)C[C@H]1Oc2ncc(C#CCc3ccccc3)cc2C(=O)N([C@H](C)CO)C[C@@H]1C	none (no result: MITF TRPM1 HTS, Wnt bcat act, DYRK1A inh, NSD2 inh)
C[C@@H]1CN([C@H](C)CO)C(=O)Cc2cc(NC(=O)Cc3ccccc3)ccc2O[C@H]1CN(C)S(=O)(=O)c1ccc(Cl)cc1	none (no result: MITF TRPM1 HTS, Wnt bcat act, DYRK1A inh, NSD2 inh)
COc1ccccc1-c1ccc2c(c1)O[C@H](CN(C)C(C)=O)[C@H](C)CN([C@@H](C)CO)S2(=O)=O	none (no result: MITF TRPM1 HTS, Wnt bcat act, DYRK1A inh, NSD2 inh)
Cc1ccc(/C=C2\CCC(C3CCCC3)C2=O)cc1 (centres undefined)	none
CCN(CC)CCNC(=O)CCc1c(C)nc2c(c(C)nn2-c2ccc(C)c(C)c2)c1C	none
Cc1cccc(NC(=O)c2ccc(NS(=O)(=O)c3cccc4cccnc34)cc2)c1	NSD2 inh 53 (no result: MITF TRPM1 HTS, DYRK1A inh) | Alpha artifact inactive
O=C(NC(=O)c1ccccc1)Nc1ccc(-c2cnco2)cc1	none (no result: MITF TRPM1 HTS, DYRK1A inh)
Cc1ccc(C)n1-n1cnc2sc(-c3ccccc3)cc2c1=O	none (no result: Wnt bcat act, DYRK1A inh, miR-122 sensor)
O=C(CCc1ccccc1)NCCCN1CCOCC1	NSD2 inh 98 (no result: MITF TRPM1 HTS, GSIS activator, Wnt bcat act) | Alpha artifact inactive
COCCOC(=O)C1=C(C)NC(C)=C(C(=O)OC(C)C)C1c1cccc([N+](=O)[O-])c1 (centres undefined)	NSD2 inh 75 (no result: GSIS activator) | Alpha artifact inactive
O=c1cc(C=NNc2ccccc2)[nH]c(=O)[nH]1	NSD2 inh 52 (no result: miR-122 sensor) | Alpha artifact inactive
CC(=O)Nc1ccc(C(=O)OCC(=O)/C(C#N)=C(\C)N)cc1	NSD2 inh 74 (no result: miR-122 sensor) | Alpha artifact inactive
COc1ccc(N2CCOCC2)c(NC(=O)c2ccc3c(c2)OCO3)c1	NSD2 inh 53 | Alpha artifact inactive
Cn1cnc([N+](=O)[O-])c1S(=O)(=O)Nc1ccccc1	none (no result: DYRK1A inh)
Cc1ccc(NC(=S)N2CCC(NC(=O)c3ccc(F)cc3)CC2)cc1	NSD2 inh 61 | Alpha artifact inactive
CCOC(=O)NCCc1c(C)nc2c(c(C)nn2C(C)(C)C)c1C	NSD2 inh 68 (no result: MITF TRPM1 HTS, GSIS activator, DYRK1A inh) | Alpha artifact inactive
COc1ccccc1NC(=O)NC(N)=O	none (no result: GSIS activator)
CC(=O)Nc1ccc(/C=N/NC(=O)CC2CCCCC2)cc1	none (no result: MITF TRPM1 HTS, DYRK1A inh, NSD2 inh)
Cc1cc(C)c(Nc2cc(S(=O)(=O)O)c(N)c3c2C(=O)c2ccccc2C3=O)c(C)c1	NSD2 inh 145 (no result: miR-122 sensor) | Alpha artifact 6.2µM
Cc1ccc(-n2nc(C(=O)NCc3ccc(C)o3)c3c4ccccc4n(C)c3c2=O)cc1	NSD2 inh 53 (no result: MITF TRPM1 HTS, GSIS activator) | Alpha artifact inactive
